Screening results: PubChem BioAssay, several laboratories
Rows were chosen to be rich in hits. Some 1.6% of all compounds tested hit in one or more screens of this group.
Sa ugtP lethal – growth inhibition of ugtP-null S. aureus, primary screen, RN4220 ugtP deletion, OD600; growth inhibition, % (test concentration not listed); 16 h; AID 1259309, 2017; 330,000 tested, 0.54% active; in the data active = growth inhibition above about 68%;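 note: plate controls were untreated wells for no effect and antibiotic for full effect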
RN4220 kill – growth inhibition of S. aureus RN4220, primary screen, OD600. 16 h. inhibition, % (test concentration not listed). 330,000 tested, 0.33% active; in the data active = inhibition above about 85%;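 note: plate controls were untreated cells for no effect and reference antibiotic for full effect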
PfHsp40 yeast – rescue of yeast from PfHsp40 toxicity, primary screen, S. cerevisiae, ATP luminescence | S. cerevisiae expressing PfHsp40, growth rescue | growth rescue, % at 12.5 µM | 340,000 tested, 0.68% active | AID 504582, 2011; in the data active = growth rescue above about 28%, passing the limit was not always enough;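 note: yeast W303a lacking pdr1 and pdr3 grown in galactose medium; growth measured after three days at 30 °C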
CCHF vOTU inh-1 – CCHFV vOTU protease inhibitors, primary screen, biochemical, Pep-AMC substrate, fluorescence; 370,000 tested, 0.55% active; inhibition, % at 11.5 µM; Crimean-Congo hemorrhagic fever virus L polyprotein viral ovarian tumor (vOTU) protease …; note: 0% = vehicle wells with enzyme and 100% = no enzyme wells
BJeLR lethal – MLPCN primary cell-based screen for lethality selective to Ras in HRASV12 cells; BJeLR (HRASV12) viability, CellTiter-Glo ATP luminescence, 48 h; inhibition, % (no concentration beside the values); 300,000 tested, 0.17% active; AID 1554, 2009; in the data active = inhibition above about 50%
CCHF vOTU inh-2 – CCHFV vOTU protease inhibitors, confirmation, biochemical, Pep-AMC substrate, fluorescence; inhibition, % at 11.5 µM; 1,900 tested, 17% active; shares compounds with CCHF vOTU inh-1; AID 686976, 2013; Recombinant CCHFV vOTU
* hit, by the source's call; x = no result given. Cut-off read from the data, not from the text of the source, unless noted: active = inhibition above about 30%; inactive = the rest.

SMILES	Sa ugtP lethal	RN4220 kill	PfHsp40 yeast	CCHF vOTU inh-1	BJeLR lethal	CCHF vOTU inh-2
Cc1ccc(OCC(=O)NN=Cc2c(C)[nH]n(-c3ccccc3)c2=O)c([N+](=O)[O-])c1	-8.8	2.5	x	x	x	x
Oc1ccccc1-c1cc(-c2ccccc2)no1	-13.4	-4.1	0.0	14.5	-2.7	x
C#CCNC(=O)C[C@H]1C[C@@]2(C(=O)OC)C(=C[C@H](C(C)C)O[C@@H]2C2CC2)N(CCCCCCCC)C1=O	x	x	x	38.8*	x	13.6
C#CCOCCOCCOCCNc1nc(N2CCN(C(=O)CCCCCCCCCCNC(=O)Cn3cc(CC(C)O)nn3)CC2)nc(N2CCN(C(=O)CCCCCCCCCCNC(=O)C(CCCCN)n3cc(CCCC(=O)O)nn3)CC2)n1 (stereo not drawn)	1.9	6.4	x	x	x	x
CCCCCCC[C@@H](C/C=C/CCC(=O)N(C)C/C(=C/Cl)C/C(=C\C(=O)N1C[C@H](O)CC1=O)OC)OC	-15.8	2.1	53.7*	31.2*	x	12.6
NC(N)=NC(=O)c1nc(Cl)c(N2CCCCCC2)nc1N	x	x	-2.2	-0.7	x	x
O=C(NN=Cc1ccccc1Cl)c1n[nH]c2c1CCCC2	6.4	10.4	x	x	x	x
CCCCN(C)C(=O)c1ccc(Nc2nc(C(N)Cc3ccc(C(F)(F)F)cc3)cs2)nc1 (stereo not drawn)	x	x	x	32.2*	x	-9.4
CCCc1ccc(-c2cc(NC(=O)Cc3c(C)[nH]c4ccccc34)ccc2N(C)c2cccnc2)cc1	x	x	x	39.5*	x	-2.8
CCCCCCCCN1C(=O)[C@@H](CC(=O)N2CCN(C(=O)c3ccco3)CC2)C[C@@]2(C(=O)OC)C1=C[C@H](C(C)C)O[C@@H]2C1CC1	x	x	x	32.1*	x	26.0
Cc1ccc(S(=O)(=O)Nc2cc(Cl)c(O)c3ncccc23)cc1	x	x	-2.4	30.3*	22.1	-3.3
CC(=O)NC1=C(N(C)C2CCS(=O)(=O)C2)C(=O)c2ccccc2C1=O (stereo not drawn)	x	x	-0.6	61.3*	-7.5	71.2*
CCCCNS(=O)(=O)/C=C/c1ccccc1CCNC(=O)OC(C)(C)C	x	x	x	1.1	x	x
COc1ccc(C=CCN2CCCC(CCC(=O)NCc3ccc(F)c(F)c3)C2)cc1 (stereo not drawn)	0.1	-1.4	x	x	x	x
CCC(C)n1c(NC(=O)c2ccccc2)c(C#N)c2nc3ccccc3nc21 (stereo not drawn)	-4.8	7.5	0.2	93.5*	-6.7	68.4*
Cc1c(-n2cc(C(=O)O)c(=O)c3cc(F)c(N4CCCC(O)C4)c(F)c32)c(=O)n(-c2ccccc2)n1C (stereo not drawn)	6.8	2.3	-0.4	-9.9	-1.6	x
COc1ccc2nc(C=NNC(=O)[C@H](CCSC)NC(=O)OC(C)(C)C)ccc2c1	0.1	1.0	x	x	x	x
CCOc1cc(C=NNC(=O)C2CCCC2)ccc1OC(C)C	3.4	3.0	x	x	x	x
COc1cccc(-c2cc(C(F)(F)F)nc(-n3cc(C)cn3)n2)c1	8.0	21.5	-0.5	35.4*	0.5	-9.1
COc1ccc(OC)c(NC(=O)Nc2ccc(O)c3ccccc23)c1	-8.9	7.2	-1.2	72.7*	1.7	-15.4
O=C(Nc1sc2c(c1C(=O)O)CCCC2)c1ccc(F)cc1	13.6	41.2	-2.0	6.3	-0.8	x
CN1/C(=C\C=C2C(=O)NC(=O)NC2=O)C(C)(C)c2ccccc21	6.7	6.0	-1.2	36.1*	-2.5	36.9*
CCOC(=O)CSc1nc2c(sc(=S)n2-c2ccc(CC)cc2)c(=O)[nH]1	5.6	10.1	0.6	35.3*	-0.1	22.7
O=C1NC[C@@H](CCCCN2C[C@H](Cc3ccc(O)cc3)N(CCC3CCCCC3)C(=O)C2=O)N(CC2CCCCC2)C1=O	x	x	x	35.1*	x	-12.7
O=C(NCc1ccco1)c1nc2c(nnn2Cc2cccc(Cl)c2)c(=O)[nH]1	-0.1	6.9	0.2	20.7	2.6	x
SMILES	Sa ugtP lethal	RN4220 kill	PfHsp40 yeast	CCHF vOTU inh-1	BJeLR lethal	CCHF vOTU inh-2
CC(=O)n1cc(N(C(=O)CCl)c2ccc([N+](=O)[O-])cc2)c2ccccc21	74.0	20.2	3.7	2.5	2.1	x
O=C(CCCCCN1C(=O)C2C3C=CC(C3)C2C1=O)Nc1ccc2ncccc2c1 (stereo not drawn)	x	x	x	68.5*	x	18.4
CCc1ccc(C=NNC(=O)c2cc(-c3ccncc3)nc3ccccc23)s1	3.5	5.6	x	x	x	x
CN(C)c1ccc(/C=C/c2nc3ccccc3c(=O)n2CCO)cc1	-9.3	-1.0	-1.7	29.6*	4.5	-5.1
CCCC[C@@H]1C=C(C(=O)O)[C@H](c2ccc(CC)cc2)N1S(=O)(=O)c1ccc(C)cc1	-15.5	18.7	0.8	30.0*	x	21.2
C[n+]1ccn(CC(=O)c2cccs2)c1	4.7	-1.1	1.0	-6.5	-0.2	x
COc1cccc(NC(=O)C2CCCN(S(=O)(=O)c3cccc4nonc34)C2)c1 (stereo not drawn)	-2.7	4.8	-0.5	-4.2	-4.9	x
S=c1[nH]nc(C2CCCCC2)n1/N=C/C=C/c1ccccc1	x	x	0.6	32.2*	-10.9	8.2
COc1cc(OC)cc(-c2c(-c3cccs3)c3cc(Br)ccc3n2C)c1	-0.9	-11.3	-0.5	30.7*	x	-27.9
CCCCCCSC1=C(C#N)C(=O)NC2(CCCCC2)S1	-24.0	1.7	4.4	35.2*	2.8	-3.0
CC(=NNC(=O)c1ccc2c(c1)OCO2)c1cccc([N+](=O)[O-])c1	-5.8	-0.8	x	x	x	x
CCN1CC2C3C(=O)N(Cc4ccccc4)C(=O)C3[C@](CC)(C1=O)N2C(=O)c1ccc(C(C)(C)C)cc1 (stereo partly drawn)	-6.5	3.9	x	x	x	x
NC(=O)NN=Cc1cccs1	14.7	2.1	x	x	x	x
CCOc1ccc(NS(=O)(=O)c2ccc(Cl)c(N=Nc3c(O)[nH]c(=S)[nH]c3=O)c2)cc1Br	x	x	x	33.0*	x	3.3
Cc1ccc(NN=C2c3ccccc3-c3ccccc32)cc1	32.5	-9.8	-0.4	34.7*	-3.7	-11.0
Cc1cc(SCC(=O)NC2CC2)nc2ccccc12	2.4	11.1	2.2	40.4*	x	-1.5
CCOC1OC(C(=O)NC2CC2)=CC(c2ccccc2)C1CCCO (stereo not drawn)	-0.4	6.5	x	x	x	x
CCOC(=O)C1C2COc3cc(OC)ccc3C2N2C(=O)CN(Cc3ccc(Cl)cc3)C(=O)[C@@]12C (stereo partly drawn)	9.9	5.4	x	x	x	x
O=C1CCC=CCC(CC(=O)N(CCO)Cc2ccccc2)C(=O)NCC(c2ccccc2)O1 (stereo not drawn)	5.1	5.5	x	x	x	x
C=CCNC1=C(Cl)C(=O)c2ccccc2C1=O	90.5*	95.5*	0.4	67.5*	-9.6	59.2*
CCOC(=O)CCCCCC(=O)Nc1ccc2c(c1)CC(=O)N(C(C)CO)CC(C)C(CN(C)C(=O)Nc1ccc3c(c1)OCO3)O2 (stereo not drawn)	2.0	7.7	x	x	x	x
CCCCCC(=O)Nc1cccc(C2=NOC3(C2)CC(C(N)=O)N(C(=O)C2CCC(=O)N2)C3)c1 (stereo not drawn)	1.4	6.2	x	x	x	x
Cc1ccccc1N(CC(=O)NN=Cc1ccccc1Cl)C(=O)c1ccccc1	12.8	1.0	x	x	x	x
COc1ccc(NS(=O)(=O)c2ccc(O)c(NC(=O)c3ccc(S(=O)(=O)N4CCCC4)cc3)c2)cc1	4.4	7.6	-0.6	33.6*	-3.1	-5.6
